The values that follow come from ChEMBL document CHEMBL3988442, “University of Dundee, Small-Polar-MMV Screening Library” (2021).

For some of these results: Measured potencies and affinities stand elsewhere.

Parameters in all cases: scale not given: direction of the effect not stated beside the values
The target in assay [1] is Protein translocase subunit SecA (Escherichia coli (strain K12)) (UniProt P10408). The experiment in a line: Assay to Identify E. coli SecA ATPase Inhibitors. The following applies: 30 µM. It counts as functional.
Sequence of Protein translocase subunit SecA (Escherichia coli (strain K12)) (P10408 whole entry): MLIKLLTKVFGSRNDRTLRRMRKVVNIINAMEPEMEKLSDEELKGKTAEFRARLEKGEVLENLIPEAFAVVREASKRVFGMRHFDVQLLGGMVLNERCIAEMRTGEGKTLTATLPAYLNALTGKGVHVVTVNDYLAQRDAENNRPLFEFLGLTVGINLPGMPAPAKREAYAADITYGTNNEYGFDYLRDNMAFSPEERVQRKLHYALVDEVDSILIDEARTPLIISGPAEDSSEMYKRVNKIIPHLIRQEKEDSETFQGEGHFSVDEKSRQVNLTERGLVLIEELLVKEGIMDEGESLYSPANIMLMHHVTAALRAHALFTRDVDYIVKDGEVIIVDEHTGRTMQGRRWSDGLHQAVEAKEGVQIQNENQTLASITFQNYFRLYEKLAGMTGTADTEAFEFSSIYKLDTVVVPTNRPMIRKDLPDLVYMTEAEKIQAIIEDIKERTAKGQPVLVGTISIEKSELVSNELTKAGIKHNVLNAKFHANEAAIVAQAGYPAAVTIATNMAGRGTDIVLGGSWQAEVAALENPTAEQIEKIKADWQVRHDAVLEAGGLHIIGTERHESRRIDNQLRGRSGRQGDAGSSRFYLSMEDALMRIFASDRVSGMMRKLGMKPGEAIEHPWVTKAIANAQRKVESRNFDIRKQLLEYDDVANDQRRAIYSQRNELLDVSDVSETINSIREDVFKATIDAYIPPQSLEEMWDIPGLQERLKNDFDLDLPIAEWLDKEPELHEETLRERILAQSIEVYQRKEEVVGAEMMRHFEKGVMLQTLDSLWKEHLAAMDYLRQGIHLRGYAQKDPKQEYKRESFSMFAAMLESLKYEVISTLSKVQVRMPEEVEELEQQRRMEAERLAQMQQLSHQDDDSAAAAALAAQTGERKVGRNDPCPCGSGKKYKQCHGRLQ
Assay [2] has as its target T1, Ubiquitin-activating enzyme e1, putative (Leishmania donovani (strain BPK282A1)) (UniProt E9BSI1).
T1 sequence (whole entry): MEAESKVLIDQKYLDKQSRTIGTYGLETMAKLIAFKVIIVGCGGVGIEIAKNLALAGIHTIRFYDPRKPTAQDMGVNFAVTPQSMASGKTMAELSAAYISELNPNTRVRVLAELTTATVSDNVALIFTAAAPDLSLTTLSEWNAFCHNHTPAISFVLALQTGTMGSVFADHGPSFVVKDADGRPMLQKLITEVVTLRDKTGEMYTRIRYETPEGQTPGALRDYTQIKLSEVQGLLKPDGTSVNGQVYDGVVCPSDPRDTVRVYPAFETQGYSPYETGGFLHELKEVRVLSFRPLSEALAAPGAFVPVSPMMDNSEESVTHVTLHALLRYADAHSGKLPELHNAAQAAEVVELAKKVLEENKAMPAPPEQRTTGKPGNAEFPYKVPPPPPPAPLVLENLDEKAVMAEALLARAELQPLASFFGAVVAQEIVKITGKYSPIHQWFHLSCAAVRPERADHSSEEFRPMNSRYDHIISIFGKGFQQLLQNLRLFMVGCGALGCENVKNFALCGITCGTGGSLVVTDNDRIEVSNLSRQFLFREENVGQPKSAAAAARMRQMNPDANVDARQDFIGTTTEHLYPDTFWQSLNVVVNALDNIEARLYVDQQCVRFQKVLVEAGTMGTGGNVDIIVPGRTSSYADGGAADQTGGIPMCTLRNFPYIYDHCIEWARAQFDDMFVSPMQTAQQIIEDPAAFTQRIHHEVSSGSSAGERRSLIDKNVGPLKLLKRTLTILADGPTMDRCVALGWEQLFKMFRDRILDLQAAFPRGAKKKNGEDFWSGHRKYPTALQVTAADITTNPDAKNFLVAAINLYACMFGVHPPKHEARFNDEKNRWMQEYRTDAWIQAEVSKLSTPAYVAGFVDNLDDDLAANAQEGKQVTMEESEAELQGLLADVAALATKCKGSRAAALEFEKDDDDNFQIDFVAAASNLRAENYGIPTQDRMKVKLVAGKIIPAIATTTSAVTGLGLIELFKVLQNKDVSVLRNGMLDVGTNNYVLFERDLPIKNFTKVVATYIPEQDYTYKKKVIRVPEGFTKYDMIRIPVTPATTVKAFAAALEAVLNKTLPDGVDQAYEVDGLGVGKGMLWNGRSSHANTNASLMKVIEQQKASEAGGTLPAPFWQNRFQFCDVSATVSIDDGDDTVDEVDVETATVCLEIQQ
Nature of the assay: Leishmania donovani Ubiquitin Activating Enzyme (LdE1). The format is functional. The following applies: 30 µM.

For assay [3], the target named is AMP-activated protein kinase, AMPK (Homo sapiens) (UniProt P54646+O43741+P54619+Q9UGJ0+Q9Y478+Q13131+Q9UGI9). Nature of the assay: AMP-dependent Kinase enzyme assay. An in vitro enzyme assay that detects ADP turnover that is directly proportional to AMPK activity. This uses naive AMPK that is activated during the assay with MK-8722. It counts as functional. The note with it: 30 µM.

For assay [4], the target named is Sialic acid-binding Ig-like lectin 9 (Homo sapiens) (UniProt Q9Y336). Nature of the assay: Hs-Siglec9 ALPHAscreen SOP 20170721. The note with it: 10 µM. A general note: In Alpha technology, singlet oxygen from a donor bead excites a nearby acceptor bead.
Sequence of Sialic acid-binding Ig-like lectin 9 (Homo sapiens) (Q9Y336 whole entry): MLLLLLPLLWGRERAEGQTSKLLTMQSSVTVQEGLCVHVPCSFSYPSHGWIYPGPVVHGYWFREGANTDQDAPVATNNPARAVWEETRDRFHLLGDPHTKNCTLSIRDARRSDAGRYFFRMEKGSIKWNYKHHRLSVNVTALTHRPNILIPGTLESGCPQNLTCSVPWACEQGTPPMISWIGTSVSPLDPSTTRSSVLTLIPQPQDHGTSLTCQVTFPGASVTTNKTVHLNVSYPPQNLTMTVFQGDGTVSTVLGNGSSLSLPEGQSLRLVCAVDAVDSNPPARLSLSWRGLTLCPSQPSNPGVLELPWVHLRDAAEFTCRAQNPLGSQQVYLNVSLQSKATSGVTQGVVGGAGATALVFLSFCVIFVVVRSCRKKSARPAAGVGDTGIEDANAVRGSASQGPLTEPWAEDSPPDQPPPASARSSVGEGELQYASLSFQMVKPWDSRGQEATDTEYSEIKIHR
The test system of another assay is Trypanosoma cruzi. The experiment in a line: Trypanosoma cruzi phosphomannomutase and mannose-1-phosphate guanylyltransferase assay. It counts as functional. The note with it: 10 µM.
Assay [5] addresses T2, Arginase-2, mitochondrial (Homo sapiens) (UniProt P78540).
T2 sequence (whole entry): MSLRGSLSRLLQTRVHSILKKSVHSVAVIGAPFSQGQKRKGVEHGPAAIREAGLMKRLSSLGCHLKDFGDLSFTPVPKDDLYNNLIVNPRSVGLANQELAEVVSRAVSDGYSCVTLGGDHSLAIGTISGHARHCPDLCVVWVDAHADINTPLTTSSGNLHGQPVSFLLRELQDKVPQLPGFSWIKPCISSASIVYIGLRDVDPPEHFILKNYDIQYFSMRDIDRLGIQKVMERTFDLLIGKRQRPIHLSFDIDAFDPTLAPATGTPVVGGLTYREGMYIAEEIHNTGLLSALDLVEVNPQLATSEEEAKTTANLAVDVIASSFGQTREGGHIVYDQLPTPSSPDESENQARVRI
Nature of the assay: in vitro enzyme assay to detect the production of urea directly proportional to the activity of Arginase II. Note: in the data most compounds retested in dose-response had high values. The format is functional. The note with it: 33.3 µM.

Assay [6] concerns the target T3, Proteasome subunit beta (Trypanosoma cruzi) (UniProt O96673).
T3 sequence (whole entry): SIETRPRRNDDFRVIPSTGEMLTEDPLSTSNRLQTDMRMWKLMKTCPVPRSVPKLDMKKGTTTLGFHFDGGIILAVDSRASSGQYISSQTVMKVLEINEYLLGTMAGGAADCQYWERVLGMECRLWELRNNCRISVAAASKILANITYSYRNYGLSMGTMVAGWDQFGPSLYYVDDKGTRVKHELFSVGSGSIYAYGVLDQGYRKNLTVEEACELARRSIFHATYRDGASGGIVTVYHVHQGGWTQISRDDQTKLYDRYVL
Nature of the assay: Trypanosoma cruzi proteasome chymotrypsin-like activity (TcProtChymo) assay. Note: in the data most compounds retested in dose-response had high values. The note with it: 9.37 µM. It counts as functional.

The species named for the next assay is Homo sapiens. The experiment in a line: To identify inhibition of the IFN signalling (Jak-Stat) pathway via expression of an eGFP reporter gene under the control of an IFN-stimulated response element (ISRE) containing MxA promoter. It counts as functional. The note with it: 30 µM. For orientation: Reporter assays use an easily measured gene product as a stand-in for the process of interest.

Assay [7] concerns the target T4, Tyrosyl-tRNA synthetase, putative (Trypanosoma cruzi (strain CL Brener)) (UniProt Q4DSP6).
T4 sequence (whole entry): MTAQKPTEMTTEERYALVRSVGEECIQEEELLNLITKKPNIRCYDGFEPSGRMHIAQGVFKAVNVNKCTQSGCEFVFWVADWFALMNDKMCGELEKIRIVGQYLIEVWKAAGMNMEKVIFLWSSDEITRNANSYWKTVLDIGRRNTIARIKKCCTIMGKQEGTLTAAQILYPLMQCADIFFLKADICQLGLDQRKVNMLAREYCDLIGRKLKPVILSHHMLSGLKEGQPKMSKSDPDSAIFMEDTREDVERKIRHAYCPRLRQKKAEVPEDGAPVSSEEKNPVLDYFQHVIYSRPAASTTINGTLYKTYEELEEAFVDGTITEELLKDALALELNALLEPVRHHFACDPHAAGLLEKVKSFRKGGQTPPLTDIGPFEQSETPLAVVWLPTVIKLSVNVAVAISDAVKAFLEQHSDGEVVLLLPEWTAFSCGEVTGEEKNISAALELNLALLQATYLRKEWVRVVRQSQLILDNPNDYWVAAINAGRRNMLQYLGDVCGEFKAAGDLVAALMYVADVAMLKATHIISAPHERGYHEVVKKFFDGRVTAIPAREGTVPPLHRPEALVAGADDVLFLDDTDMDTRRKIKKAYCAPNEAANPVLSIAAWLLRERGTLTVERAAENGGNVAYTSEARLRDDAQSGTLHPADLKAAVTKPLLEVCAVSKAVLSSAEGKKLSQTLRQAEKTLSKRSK
The experiment in a line: Trypanosoma cruzi tyrosyl tRNA synthetase (TcYRS) _High Tyrosine SOP. Note: in the data most compounds retested in dose-response had high values. The format is functional. The note with it: 30 µM.

Assay [8] addresses T4, Tyrosyl-tRNA synthetase, putative (Trypanosoma cruzi (strain CL Brener)). The experiment in a line: Trypanosoma cruzi tyrosyl tRNA synthetase (TcYRS) SOP. It counts as functional. The following applies: 30 µM.
The target in assay [9] is Chromo domain-containing protein 1 (Saccharomyces cerevisiae (strain ATCC 204508 / S288c) (Baker's yeast)) (UniProt P32657). Nature of the assay: ScCHD-1 Enzyme Inhibition Assay. Note: in the data most compounds retested in dose-response had high values. The format is functional. The following applies: 30 µM.
Sequence of Chromo domain-containing protein 1 (Saccharomyces cerevisiae (strain ATCC 204508 / S288c) (Baker's yeast)) (P32657 whole entry, the tested form may be a part): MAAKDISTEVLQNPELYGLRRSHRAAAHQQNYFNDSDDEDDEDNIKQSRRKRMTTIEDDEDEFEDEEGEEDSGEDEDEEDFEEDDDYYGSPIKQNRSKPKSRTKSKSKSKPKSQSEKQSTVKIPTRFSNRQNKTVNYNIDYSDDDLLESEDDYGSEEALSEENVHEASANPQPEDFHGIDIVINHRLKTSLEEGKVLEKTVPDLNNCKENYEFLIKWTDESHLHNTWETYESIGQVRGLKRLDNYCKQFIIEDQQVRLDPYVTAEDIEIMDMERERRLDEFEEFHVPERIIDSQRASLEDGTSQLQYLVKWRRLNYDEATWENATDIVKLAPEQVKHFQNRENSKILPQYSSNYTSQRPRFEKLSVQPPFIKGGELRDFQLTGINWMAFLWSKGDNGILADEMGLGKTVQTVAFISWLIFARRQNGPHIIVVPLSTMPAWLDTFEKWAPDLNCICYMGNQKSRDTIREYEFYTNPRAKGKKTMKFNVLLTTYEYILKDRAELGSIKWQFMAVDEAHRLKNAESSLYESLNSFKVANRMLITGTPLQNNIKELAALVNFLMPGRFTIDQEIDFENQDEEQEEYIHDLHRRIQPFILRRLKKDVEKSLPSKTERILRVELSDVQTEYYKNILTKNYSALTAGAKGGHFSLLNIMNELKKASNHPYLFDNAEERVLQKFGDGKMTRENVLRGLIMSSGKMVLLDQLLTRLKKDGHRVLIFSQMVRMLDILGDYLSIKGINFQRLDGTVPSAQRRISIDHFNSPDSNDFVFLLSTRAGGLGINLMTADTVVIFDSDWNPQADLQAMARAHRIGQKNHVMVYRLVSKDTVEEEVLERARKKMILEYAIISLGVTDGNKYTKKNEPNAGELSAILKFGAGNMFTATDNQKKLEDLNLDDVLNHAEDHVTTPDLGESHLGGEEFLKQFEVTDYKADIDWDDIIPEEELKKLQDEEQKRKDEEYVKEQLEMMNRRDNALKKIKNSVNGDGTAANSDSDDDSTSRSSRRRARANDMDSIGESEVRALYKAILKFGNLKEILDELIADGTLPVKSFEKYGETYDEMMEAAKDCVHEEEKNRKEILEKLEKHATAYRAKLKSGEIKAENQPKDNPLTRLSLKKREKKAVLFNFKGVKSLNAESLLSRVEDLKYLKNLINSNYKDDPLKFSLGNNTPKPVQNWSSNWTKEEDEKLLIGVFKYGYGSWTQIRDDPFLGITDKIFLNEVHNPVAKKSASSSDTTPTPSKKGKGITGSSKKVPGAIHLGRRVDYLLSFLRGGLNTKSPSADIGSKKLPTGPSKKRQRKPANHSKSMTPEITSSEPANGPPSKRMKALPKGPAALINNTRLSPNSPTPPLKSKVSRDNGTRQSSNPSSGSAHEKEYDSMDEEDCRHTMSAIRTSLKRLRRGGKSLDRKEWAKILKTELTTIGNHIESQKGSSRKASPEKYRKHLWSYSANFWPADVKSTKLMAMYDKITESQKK

As to `O=C(O)c1csc(S(=O)(=O)N2CCCc3ccc(F)cc32)c1`, the Percent Effect in [1] was -6.97%; in assay [2] it was -2.67%; in [3] it was -4.41%; in assay [4], 4.48%; in the assay on Trypanosoma cruzi, 0.682%; in assay [5], 0%. The Percent Effect in assay [6] was 6.1%; in the assay listed under Homo sapiens it was 8.48%; in assay [7], -13.7%; in assay [8], -13.6%; in assay [9], -5.31%.
Take `O=C(CCCNC(=O)C1CC1)Nc1cnn(-c2ccccc2Cl)c1`: the Percent Effect is -2.62% in assay [1]; 5.41% in [2]; -9.02% in assay [3]; 0.665% in [4]; 7.33% with Trypanosoma cruzi; -3.51% in [5]. Besides, the Percent Effect in assay [6] was 5.03%; in the assay listed under Homo sapiens, -1.9%; in [7] it was 5.94%; in assay [8], 13.4%; in assay [9], -3.58%.
Turning to `Cc1cc(C)n(C2CCCN(C(=O)Cc3csc(C)n3)C2)n1` (stereo not drawn), the Percent Effect in assay [1] is -3.62%; in assay [2] it was 0%; in assay [3], -2.28%; in [4], 17.5%; with Trypanosoma cruzi it was 6.7%; in assay [5] it was 1.9%. The Percent Effect is 4.34% in assay [6]; -6.53% in the assay filed under Homo sapiens; 4.43% in assay [7]; -3.8% in [8]; -6.83% in [9].
Turning to `Cc1cc(C(=O)N2CCCCC2c2nc(C)cs2)[nH]n1` (stereo not drawn), the Percent Effect in assay [1] is -4.07%; in assay [2], 5.2%; in [3], 0.468%; in assay [4] it was -1.4%; with Trypanosoma cruzi it was 5.62%; in assay [5], -4.27%. For the same compound, the Percent Effect was -2.03% in [6]; -9.54% in the assay listed under Homo sapiens; 4.85% in [7]; 12.2% in assay [8]; 84.3% in [9].
Consider `CCCn1ccc2ccc(NC(=O)N(C)CCOC)cc21`, for which the Percent Effect in [1] was -1.73%; in assay [2], -10.5%; in assay [3] it was -6.25%; in [4], 4.31%; with Trypanosoma cruzi it was -4.58%; in [5], 1.18%. In addition, the Percent Effect is 9.3% in [6]; -9.53% in the assay filed under Homo sapiens; 1.06% in assay [7]; 5.2% in assay [8]; -2.86% in [9].
`Cc1nc(NC2CCCC2)cc(C2CCN2C(=O)c2ccccc2)n1` (stereo not drawn): the Percent Effect in [1] is -6.88%; in assay [2] it was 4.05%; in [3], 3.55%; in assay [4] it was 0.412%; in the assay with Trypanosoma cruzi it was 3.16%; in assay [5], -1.62%. For the same compound, the Percent Effect in [6] was 6.08%; in the assay listed under Homo sapiens, -2.7%; in assay [7] it was 1.07%; in [8], 3.9%; in assay [9], -22.1%.
In the case of `COCC(=O)N1CCC(c2nccn2CC2CC2)CC1`, the Percent Effect in assay [1] is 0.53%; in assay [2] it was 10.8%; in assay [3], -6.45%; in assay [4] it was 8.36%; with Trypanosoma cruzi it was 5.41%; in assay [5], 8.57%. The Percent Effect in assay [6] is 19.8%; in the assay filed under Homo sapiens it was -2.14%; in assay [7] it was 6.88%; in assay [8] it was 19.5%; in assay [9], -2.23%.
For `Cc1csc(CNC(=O)Nc2cc(C(F)(F)F)c[nH]c2=O)n1`, the Percent Effect in assay [1] was -1.61%; in assay [2], 6.94%; in [3], 2.39%; in assay [4], 2.89%; with Trypanosoma cruzi it was 6.71%; in [5], 1.77%. Also, the Percent Effect in assay [6] was 13.3%; in the assay filed under Homo sapiens, 8.26%; in [7] it was 7.37%; in assay [8], 10.3%; in [9], -3.2%.
